CF NFkB block – blocks PAF-induced NF-kB reporter in cystic fibrosis cells; KKLEB NF-kB-GFP reporter, GFP fluorescence overnight; inhibition, % at 5 µM; 360,000 tested, 0.86% active;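 active = at least 50% inhibition at 5 µM, scaled per plate between neutral and stimulator controls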;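 also: PAF is a Pseudomonas aeruginosa culture filtrate used as stimulus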
HIF-2a block – HIF-2a inhibition; 360,000 tested, 0.72% active; 786-0 RCC cells HIF-2a reporter, luciferase luminescence, overnight; inhibition, % at 18.8 µM;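 active = inhibition of the luminescence signal of 40% or more relative to plate controls, in a single-dose primary screen at 18.75 µM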
TWEAK-Fn14 inh – inhibitors of TWEAK-Fn14 interaction signaling; TWEAK-stimulated Fn14 reporter cells, luciferase luminescence, 8 h; inhibition, % at 10 µM; 360,000 tested, 2% active; AID 1159606; in the data active = inhibition above about 50%
KKLEB cytotox – reduces viability of KKLEB cystic fibrosis airway cells | KKLEB CF airway cells viability, ATPlite luminescence, overnight; active compounds read low; cells stimulated with P. aeruginosa culture filtrate | activity change (cytotoxicity), % at 5 µM | 360,000 tested, 0.36% active | AID 602141;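 active = corrected activity change at or below -50% at 5 µM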
Peg3 promoter – reduces Peg3 promoter-driven luciferase expression in HeLa. 360,000 tested, 1.7% active. HeLa PEG-Prom luciferase reporter, luminescence, overnight. AID 588405. inhibition, % at 20 µM;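 active = inhibition of at least 50% at 20 µM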
TROY signal inh – blocks TROY-dependent signaling in reporter cells. inhibition, % at 10 µM. 360,000 tested, 0.98% active. Q293 LMP1-TROYcd NF-kB luciferase reporter, 4 h;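 active = compounds whose plate-normalised and pattern-corrected inhibition of the luciferase reporter signal at the single screening dose is 50% or more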
Hits are given with their value; 0 = inactive; - = no result shown. Most compounds without a hit are left out; they make up all but 4% or so of the library.

SMILES | CF NFkB block | HIF-2a block | TWEAK-Fn14 inh | KKLEB cytotox | Peg3 promoter | TROY signal inh
O=C(C1CC(=O)N(c2ccc3c(c2)OCCO3)C1)N1CCN(c2ccccc2O)CC1 (configuration not stated) | 0 | 0 | 0 | 0 | 0 | 0
COc1ccc(-c2cc(NC=O)c3ncc(-c4cccc(C(=O)NCCN(C)C)c4)n3c2)c(OC)c1 | 0 | 0 | 0 | 0 | 0 | 0
COc1cc(/C=N/NC(=O)COc2cc(C)cc(C)c2)ccc1OS(=O)(=O)c1ccc(C)cc1 | 0 | 0 | 62 | 0 | 0 | 0
Cc1ccc2[nH]c(CNC(=O)C3CCCCC3)cc2c1 | 0 | 0 | 72 | 0 | 0 | 53
Cc1ccc(C(=O)Nc2ncc3c(Cl)cccc3n2)cc1 | 0 | 0 | 82 | 0 | 0 | 0
CN1CCN(c2ncnc3c2cnn3-c2ccc(Cl)cc2)CC1 | 0 | 0 | 76 | 0 | 0 | 80
Cc1nc(N)sc1-c1csc(Nc2ncccn2)n1 | 0 | 0 | 50 | 0 | 0 | 0
O=C(COC(=O)/C=C/c1ccccc1)NNC(=O)c1ccc([N+](=O)[O-])cc1 | 0 | 0 | 0 | 0 | 0 | 0
CC1(C)CC(C(CCN(Cc2ccccc2)C(=O)c2ccco2)c2ccc(F)cc2)CCO1 (configuration not stated) | 0 | 0 | 0 | 0 | 51.4 | 0
Nn1c(SCc2c(F)cccc2F)nnc1-c1ccccn1 | 0 | 0 | 0 | 0 | 0 | 0
COc1ccccc1CCNC(=O)CSc1ccc(-c2cccs2)nn1 | 0 | 0 | 0 | 0 | 0 | 0
Cc1cc(OCC(=O)N(C)C2CCCCC2)ccc1Cl | 0 | 0 | 0 | 0 | 0 | 66
CCCc1[nH]nc2c1C(c1ccccc1OC)C(C#N)=C(N)O2 (configuration not stated) | 0 | 0 | 0 | 0 | 0 | 0
COc1cccc(-c2nnn(CC(=O)N(C3CCCCC3)C3CCS(=O)(=O)C3)n2)c1 (configuration not stated) | 0 | 0 | 0 | 0 | 0 | 0
O=C(NCc1ccccc1)C(c1ccc(-c2ccccc2)cc1)n1c(=O)c(-c2ccco2)nc2ccccc21 (configuration not stated) | - | 0 | - | - | - | -
CCOC1=C2[C@H](c3ccc(CC)cc3)N(S(=O)(=O)c3ccc(C)cc3)C[C@H]2n2c(=O)n(-c3ccccc3)c(=O)n2C1 | 0 | 0 | 0 | 0 | 0 | 0
CCn1c2ccccc2c2cc(C3C(C#N)=C(N)Oc4n[nH]c(COC)c43)ccc21 (configuration not stated) | 0 | 0 | 0 | 0 | 89 | 0
CC(=O)c1cnc2n(c1=O)CCS2 | 0 | 0 | 0 | 0 | 0 | 0
O=C(Nc1nc2ccccc2[nH]1)c1ccc(F)cc1 | 0 | 0 | 69 | 0 | 0 | 0
Cc1ccc2nc(-c3ccc(NC(=O)COC(=O)c4ccc(Br)o4)cc3)sc2c1 | 0 | 0 | 59.2 | 0 | 0 | 0
O=C(CSc1n[nH]c(=O)n1C1CC1)Nc1cc(Cl)ccc1Oc1ccccc1 | 0 | 0 | 0 | 0 | 50.1 | 0
Cc1cccc2sc(NNC(=O)c3ccc(S(=O)(=O)N4CCc5ccccc5C4)cc3)nc12 | 0 | 0 | 0 | 0 | 61 | 0
COC(=O)[C@]12CCCCC=C1N(Cc1ccccc1)C(=O)[C@H](CC(=O)NCc1cccc(C(F)(F)F)c1)C2 | - | 0 | 0 | - | - | 0
CC(C)CCn1c(Sc2nc3ccccc3o2)nc2c1c(=O)[nH]c(=O)n2C | 0 | 0 | 67 | 0 | 0 | 0
COC(=O)c1cc2c(s1)-c1ccccc1OC2 | 0 | 0 | 0 | 0 | 0 | 0
SMILES | CF NFkB block | HIF-2a block | TWEAK-Fn14 inh | KKLEB cytotox | Peg3 promoter | TROY signal inh
Cc1cccc(NC(=S)NN2CCN(C)CC2)c1C | 0 | 0 | 0 | 0 | 0 | 0
CN1CCn2cnc(C(=O)NCCCCCNC(=O)OC(C)(C)C)c2C1=O | 0 | 0 | 0 | 0 | 0 | 0
CN(C)Cc1ccccc1C(O)(c1ccccc1)c1ccccc1 | 0 | 0 | 0 | 0 | 0 | 0
COc1ccc2nc(/C(C#N)=C\c3ccc(Oc4ccc([N+](=O)[O-])cn4)cc3)[nH]c2c1 | 0 | 0 | 0 | 0 | 81 | 0
CCSc1ccccc1C(=O)N1CCCC1 | 0 | 0 | 0 | 0 | 0 | 0
CCC(C)Sc1ccc(-c2nc3cc(C)ccn3c2NC2CCCCC2)cc1 (configuration not stated) | 0 | 0 | 0 | 0 | 0 | 0
CCCc1ccc(Oc2c(-c3ccc(O)c(C)c3O)n[nH]c2C)cc1 | 0 | 0 | 0 | 0 | 0 | 0
CCCCn1c2c(cc(C(=O)OC)c1=O)C(=O)CCC2 | 0 | 0 | 0 | 0 | 0 | 0
O=C(Nc1nc2ccccc2[nH]1)c1ccccc1OC(F)F | 0 | 0 | 64 | 0 | 0 | 0
NC(Cc1ccc(C(F)(F)F)cc1)c1csc(Nc2ccc(C(=O)c3ccccc3)cc2)n1 (configuration not stated) | 0 | 0 | 0 | 0 | 97 | 0
Cc1cc(-n2c(C)cc(C(=O)CSc3nnnn3-c3ccc(Cl)cc3)c2C)no1 | 51 | 0 | 0 | -68 | 0 | 0
CC(OC(=O)CCCc1nc2ccccc2s1)C(=O)NC(N)=O (configuration not stated) | 0 | 0 | 0 | 0 | 0 | 0
